An excerpt weighted towards active compounds, which were near 10% of everything screened.
ALOX12 inhib: 12-hLO (ALOX12) enzyme inhibition; purified 12-hLO, xylenol orange hydroperoxide absorbance; 0.12% of 150,000 active; Potency, µM (highest dose often 57.1 µM), for inactives: at the top dose activity change, negative = inhibition, usual class: inhibitors; also: potency is read from the fitted curve at half-maximal effect; nearly all actives have a fitted effect of over 55% in size
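Purified human 12hLO (150 nM), preincubated 15 min with compound, then 40 uM arachidonic acid for 30 min, room temperature, Hepes pH 7.0 with 0.01% Triton X-100. Hydroperoxide detected by ferrous iron/xylenol orange; 573/405 nm absorbance ratio gives reaction progress.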
GLA inh pH 4.5: blocks human alpha-galactosidase A at pH 4.5. P06280. purified enzyme, 4-MU-alpha-Gal fluorescence, pH 4.5. activity change, negative = inhibition, % at 105 µM. 230,000 tested, under 10 active;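 also: 0% = full activity with enzyme and -100% = basal without enzyme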
Target sequence (P06280 whole entry, looked up): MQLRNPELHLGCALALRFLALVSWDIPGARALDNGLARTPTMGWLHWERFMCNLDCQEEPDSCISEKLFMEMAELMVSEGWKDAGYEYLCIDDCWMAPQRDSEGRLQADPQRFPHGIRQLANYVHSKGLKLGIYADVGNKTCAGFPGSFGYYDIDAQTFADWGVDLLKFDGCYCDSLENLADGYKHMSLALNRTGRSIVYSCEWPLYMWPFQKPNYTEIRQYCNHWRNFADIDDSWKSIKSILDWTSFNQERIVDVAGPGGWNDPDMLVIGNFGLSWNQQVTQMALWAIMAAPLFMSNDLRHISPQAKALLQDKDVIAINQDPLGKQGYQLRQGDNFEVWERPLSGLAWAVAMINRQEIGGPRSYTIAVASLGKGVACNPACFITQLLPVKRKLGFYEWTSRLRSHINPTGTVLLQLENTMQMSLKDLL
PNC inhibitor: perinucleolar compartment assembly inhibition; PC3M PTB-GFP, PNC prevalence imaging, 16 h; active compounds read low; activity change (PNC), negative = inhibition, % at 10 µM; 3.1% of 140,000 active; AID 2417;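 active = readout at or below -70, meaning at least 70% loss of cells showing the perinucleolar compartment, a nuclear body marking cancer cells; inconclusive = readout between -30 and a set limit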;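 also: plate controls were DMSO wells for no effect and camptothecin positive control wells for full effect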
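Compounds are pinned in duplicate onto adhered PC3M cells stably expressing GFP-tagged PTB and incubated 16 h at 37 C. Cells are then fixed, nuclei stained with Hoechst, and PNC-positive cells counted.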
ALDH1A1 inh: inhibitors of human aldehyde dehydrogenase 1A1; P00352; Purified ALDH1A1, NADH fluorescence, propionaldehyde substrate; Potency, µM (highest dose often 75.3 µM), inactives show at the top dose activity, negative = inhibition, actives largely listed as inhibitors; 7.3% of 220,000 active; AID 1030; active = well fitted inhibition curve with a large enough effect, not every such curve was filed as active; inconclusive = small, poorly fitted or top-dose-only effect, or another doubt; inactive = no such curve, though single readings can be large or run the other way;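 also: potency is read from the fitted curve at half-maximal effect; plate controls were no enzyme wells and a reference inhibitor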
GLA spleen mod: inhibitors or activators of human alpha-galactosidase in spleen homogenate; P06280; Potency, µM (series often up to 80 µM), for inactives: at the top dose activity change, negative = inhibition, most hits filed as inhibitors; AID 2107; human spleen homogenate, 4MU-alpha-Gal fluorescence, 40 min; 0.008% of 240,000 active;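 also: potency is read from the fitted curve at half-maximal effect; 0% = enzyme with vehicle and -100% = no enzyme basal signal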
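Fluorogenic readout (Ex 365/Em 440 nm) of 4-methylumbelliferone released from 1 mM 4-MU-alpha-galactoside by spleen homogenate, 40 min at 37C, pH 5.0. Data normalized to no-enzyme and enzyme controls; Hill-equation AC50 from compound titrations.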
HPGD inh: blocks human HPGD enzyme activity; P15428; purified HPGD, NADH fluorescence kinetic, PGE2 substrate; Potency, µM, for inactives: top-dose activity change, negative = inhibition, usual class: inhibitors; 4.3% of 150,000 active; AID 894; active = well fitted inhibition curve with a large enough effect, not every such curve was filed as active; inconclusive = small, poorly fitted or top-dose-only effect, or another doubt; inactive = no such curve, though single readings can be large or run the other way; also: potency is read from the fitted curve at half-maximal effect
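20 nM HPGD preincubated 15 min at room temperature with compound in 50 mM Tris-HCl pH 8, 0.01% Tween 20. Started with 1 mM NAD+ and 30 uM prostaglandin E2; NADH fluorescence (360/450 nm) read 5 times over 30-s intervals, last minus first.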
Active calls of the source: *; ? = inconclusive; / = no result shown; [ ] = dose if it differs, or a comment. Unless noted, calls follow the shape of the dose curve; as a rule, active = well fitted curve in the direction sought with a large enough effect; inconclusive = small, poorly fitted or top-dose-only effect, or another doubt; inactive = no such curve, though single readings can be large; an effect the other way counts as inactive or inconclusive. Unless noted, % is scaled to controls: 0 for no effect and ±100 for the full control effect.

SMILES	ALOX12 inhib	GLA inh pH 4.5	PNC inhibitor	ALDH1A1 inh	GLA spleen mod	HPGD inh
C[Si](C)(c1ccc(C(=O)O)cc1)c1ccc(C(=O)O)cc1	3.6%[11.4 µM]	/	/	14.0%[13.5 µM]	/	0.199µM*
COc1cc(C)ccc1OCCCOc1c(Cl)cccc1Cl	-1.5%	-1.9	9.6	-9.9%	2.2%	11.2µM*
O=C1c2ccccc2C(Cc2ccnc(F)c2)(Cc2ccnc(F)c2)c2ccccc21	-2.8%	-8.8	/	4.5%	-2.4%	2.9%
COCCCNC(=O)C(=O)N/N=C/c1cc2c(cc1Br)OCO2	/	3.2	/	-0.4%	-7.1%	/
O=C(CN1CCCCC1)N=Nc1c(O)[nH]c2ccccc12	/	2.7	/	12.6µM*	5.2%	/
O=C(O)/C=C\C=C/c1ccc2c(c1)OCO2	-2.9%[11.4 µM]	/	/	-9.2%[13.5 µM]	/	-25.3%
COCCNC(=O)CCCCCN1C(=O)CCC1=O	-1.1%	7.9	-16.0	12.2%	25.9%	15.8µM*
COc1ccc(C(=O)/C(=C/O)N=Nc2ccc(F)cc2)cc1	/	-8.1	/	3.98µM*	-7.1%	/
COC(=O)c1cc(C(=O)OCC(=O)NCc2ccc3c(c2)OCO3)cc([N+](=O)[O-])c1	-2.2%	0.3	55.1	-5.3%	10.5%	5.2%
CC(=O)c1ccc(NC(=O)c2ccc(CSc3ccccc3)o2)cc1	-0.9%	-4.8	-5.4	-14.9%	2.9%	-28.3%
O=C(O)c1ccc(C(=O)O)c(C(=O)Nc2ccc3c(c2)Cc2ccccc2-3)c1	-5.6%[11.4 µM]	/	/	?	/	3.16µM*
O=C(N/N=C\c1cc(Br)cs1)C1COc2ccccc2O1 (stereo not given)	-10.1%	-0.7	-27.5	20µM*	-0.4%	-8.3%
Cc1cc(C(=O)N(C)C)sc1-c1ccccc1	-3.5%	1.4	-2.5	-0.2%	0.2%	6.31µM*
Cc1ccc([N+](=O)[O-])cc1NC(=O)c1ccoc1C	-3.5%	-2.4	?	20µM*	-12.3%	-18.9%
CN(C)C(=O)COc1ncnc2scc(-c3ccc(F)cc3)c12	/	-5.2	/	5.2%	-5.9%	/
Cc1cccc2cc(CN(Cc3cccnc3)C(=O)c3cccs3)c3nnnn3c12	/	9.2	/	8.6%	-8.0%	/
CCOC(=O)c1ccc(NC(=O)CSc2nnc(C3CC3)n2C)cc1	-5.9%	2.8	-10.6	-13.7%	0.5%	-13.4%
COc1ccc(C(C)=O)cc1CSc1nnc(Nc2ccccc2)s1	-3.5%	-3.5	4.4	?	3.0%	25.1µM*
O=C(Cc1ccccc1[N+](=O)[O-])NCCCN1CCOCC1	/	/	/	9.4%	-3.5%	/
Cc1cc(NC(=O)CSc2nnc(-c3ccncc3)n2N)ccc1Br	-1.0%	-3.9	-88.9*	?	6.9%	-12.0%
CCSc1nnc(-c2cc(Br)ccc2N=Cc2c(C)[nH]n(-c3ccccc3)c2=O)c(=O)[nH]1	/	-13.2	/	?	-0.1%	/
CCN(CC)S(=O)(=O)c1ccc(N2CCOCC2)c(NC(=O)c2cc(C)cc(C)c2)c1	-2.1%	-1.6	30.1	?	2.1%	-5.5%
CC(C)S	1.9%	/	/	3.2%	-4.0%	-3.1%
CC1CCCCN1C(=O)/C(=C\c1ccccc1)c1ccccc1 (stereo not given)	6.1%	-6.9	28.3	-5.2%	8.2%	14.1µM*
COc1ccc(CN2CCN(CC(O)Cn3c4ccccc4c4ccccc43)CC2)cc1 (stereo not given)	-4.6%	-17.1	-101.7*	3.6%	1.4%	-7.7%
O=c1nc(/C=C/c2cc([N+](=O)[O-])ccc2Cl)cc(C(F)(F)F)[nH]1	-9.0%	-18.5	-27.1	?	-3.3%	3.16µM*
CC(C)(C)NC(=O)COC(=O)c1ccccc1Nc1ccc(SC(F)F)cc1	-5.0%	-20.3	10.7	?	-4.6%	?
